# Laboratory results as given in PubChem BioAssay AID720650 (Broad Institute, 2013).
# Calls of active or inactive are those of the source. How the calls were made is not given here.
# Assay: Biochemical counterscreen for C difficile toxins, absence of UDPG, inhibitor dose response (AID 720650)
# Details: series mostly up to 19.5 µM; activity change, negative = inhibition: at the top concentration
SMILES,AC50,"activity change, negative = inhibition"
O=C(NNc1ccc(-c2csnn2)cc1)c1ccccc1C(F)(F)F,0.432 µM (active),–
Cc1noc(/C=C/c2ccccc2F)c1S(=O)(=O)N1CCC(C(=O)N2CCN(C)CC2)CC1,–,-4.2% (inactive)
c1ccc(SCc2nc3ccccc3s2)nc1,–,-1.41% (inactive)
C=CCn1c(C)cc(C(=O)COC(=O)CCc2cc(OC)c(OC)c(OC)c2)c1C,–,-24.1% (inactive)
Cc1[nH]nc(-c2ccc(O)cc2O)c1Oc1ccccc1,14.6 µM (active),–
O=c1[nH]c(/C=C\c2ccc(O)cc2)nc(O)c1[N+](=O)[O-],12.2 µM (active),–
CC(=O)C(Sc1nccc(-c2cccs2)n1)C(C)=O,9.69 µM (active),–
Cc1ccc(CSc2nc3nc(C)cc(C)c3c(=O)[nH]2)cc1,–,-3.21% (inactive)
COc1cc(/C=C/C(=O)OCC(=O)NC(=O)NC(C)(C)C)ccc1O,–,6.81% (inactive)
CC(=O)C1=CCC(c2ccccc2)N(S(=O)(=O)c2ccc(C)cc2)C1 (centres undefined),–,-25.6% (inactive)
Cc1c(CCCC(=O)O)sc(N)c1C(=O)c1cccc(C(F)(F)F)c1,–,-5.33% (inactive)
Cc1ccc(-c2cc(C(=O)OC3CCOC3=O)c3ccccc3n2)c(C)c1 (centres undefined),–,-6.55% (inactive)
O=C(/C=C/c1ccc(O)cc1)c1ccccc1,9.92 µM (active),–
COc1cc(/C=N/N2C(=O)C3C4C=CC(CC4)C3C2=O)ccc1O (centres undefined),–,-15% (inactive)
COc1cc(/C=N/n2c(-c3ccccc3)n[nH]c2=S)ccc1O,–,7.21% (inactive)
CC(=O)c1ccc(NC(=O)CNCC(c2ccccc2)N(C)C)cc1 (centres undefined),–,-3.41% (inactive)
CCOC(=O)/C=c1/s/c(=C/c2ccc3cc(OC)ccc3c2)c(=O)n1CC(=O)NCC1CCCO1 (centres undefined),–,-9.72% (inactive)
Cc1ccc(C2=NS(=O)(=O)N(C)C(C(=O)NCc3cccs3)=C2)cc1,–,-9.62% (inactive)
O=c1[nH]nc(-c2ccc(F)cc2)cc1Cc1ccccc1,–,0.756% (inactive)
CN1c2ccc(-c3ccccc3)cc2[C@@H]2[C@@H](CCN2C(=O)CN2CCOCC2)[C@@H]1CO,7.03 µM (active),–

SMILES,AC50,"activity change, negative = inhibition"
COc1ccc(/C=C2\CCC(C3CCCC3)C2=O)cc1 (centres undefined),–,-12.6% (inactive)
CC(C)Cc1[nH]c(=O)c(C#N)c2c1CCCC2,–,6.43% (inactive)
COc1ccc(C(=O)/C=C/c2ccc(O)cc2)c2c1CC(O)C(C)(C)O2 (centres undefined),–,-8.07% (inactive)
Cc1ccc(-c2cc(C(=O)NNC(=O)c3csc(N4CCOCC4)n3)c3ccccc3n2)cc1,–,8.62% (inactive)
COc1cc2c(cc1O)CC[n+]1cc3c(OC)c(OC)ccc3cc1-2,> 39 µM (inactive),–
CCOCC(=O)Nc1cc(Cl)ccc1C,–,-3.64% (inactive)
COc1ccc(-c2cnc3c(c2)C(=O)N([C@@H](C)CO)C[C@H](C)[C@H](CN(C)C(=O)C2CCCCC2)O3)cc1,–,-9.66% (inactive)
NC(=O)NN=C1CC2CC1C1C=CCC21 (centres undefined),–,-12.3% (inactive)
CC(=O)c1cccc(-c2ccnc3c2CC(C(=O)NCc2ccccc2)O3)c1 (centres undefined),–,-7.26% (inactive)
CCCNC(=O)C1(C)CCCN(C(=O)c2ccccc2OC(F)(F)F)C1 (centres undefined),–,-5.78% (inactive)
CC(C)Cc1[nH]c(=O)c(C#N)c2c1CCC2,–,0.92% (inactive)
O=C(CSc1nc2ccccc2[nH]1)NC1CCCc2ccccc21 (centres undefined),> 39 µM (inactive),–
c1ccc2[nH]c(-c3ccc4c(c3)OCO4)nc2c1,–,-21.3% (inactive)
Cc1ccc(C(=O)Nc2scc(-c3ccccc3)c2C(=O)O)cc1,9.56 µM (active),–
CN(C(=O)Cn1c(=O)oc2cc(S(=O)(=O)N3CCCC3)ccc21)C1CCCCC1,–,-7.83% (inactive)
COc1ccccc1/C=C/c1onc(C)c1S(=O)(=O)N1CCC(C(=O)NC(C)C)CC1,–,-4.21% (inactive)
CCc1[nH]c(=O)c(C#N)c2c1CCCC2,–,-1.25% (inactive)
COc1ccc(C2=NS(=O)(=O)N(C)C(C(=O)NCc3ccc4c(c3)OCO4)=C2)cc1,–,0.057% (inactive)
CCOC(=O)N1CCC(c2cc(=O)n3[nH]c(-c4ccccc4)cc3n2)CC1,–,-11.1% (inactive)
